Experimental data reported in PubChem BioAssay AID1159580 (chemical genetic matrix, 2015).
In all, about 5,500 compounds went through this assay and about 2,000 (36%) were called active. Not shown: some 18% with an inconclusive outcome. No stated cut-off is given here; in the data, active means normalized growth mostly below about 0.91 (no sharp cut-off); inconclusive means no clear call, values can overlap the other calls; inactive means mostly above about 0.92. Some of the results follow.

Assay: chemical genetic growth profiling, strain panel (AID 1159580);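 further: tested at 20 µM; growth read once vehicle control cultures reached saturation at 30 °C; 1 = growth at the plate median or of vehicle wells; lower values mean less growth of the strain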
Settings: growth OD
[1] = S. cerevisiae deletion strains, locus YAL013W, strain DEP1, hits give low values
[2] = S. cerevisiae deletion strains, locus YBR229C, strain ROT2, hits give low values
[3] = S. cerevisiae deletion strains, locus YDL101C, strain DUN1, hits give low values
[4] = S. cerevisiae deletion strains, locus YDR150W, strain NUM1, hits give low values
[5] = S. cerevisiae deletion strains, locus YEL061C, strain CIN8, hits give low values
[6] = S. cerevisiae deletion strains, locus YGR078C, strain PAC10, hits give low values
[7] = S. cerevisiae deletion strains, locus YHR030C, strain SLT2, hits give low values
[8] = S. cerevisiae deletion strains, locus YHR087W, strain rtc3, hits give low values
[9] = S. cerevisiae deletion strains, locus YJR043C, strain POL32, hits give low values
[10] = S. cerevisiae deletion strains, locus YJR075W, strain HOC1, hits give low values
[11] = S. cerevisiae deletion strains, locus YLR039C, strain RIC1, hits give low values
[12] = S. cerevisiae deletion strains, locus YLR058C, strain SHM2 (second series), hits give low values
[13] = S. cerevisiae deletion strains, locus YLR085C, strain ARP6, hits give low values
[14] = S. cerevisiae deletion strains, locus YLR262C, strain YPT6, hits give low values
[15] = S. cerevisiae deletion strains, locus YML094W, strain GIM5, hits give low values
[16] = S. cerevisiae deletion strains, locus YMR219W, strain ESC1, hits give low values
[17] = S. cerevisiae deletion strains, locus YMR263W, strain SAP30, hits give low values
[18] = S. cerevisiae deletion strains, locus YNL128W, strain TEP1, hits give low values
[19] = S. cerevisiae deletion strains, locus YNL153C, strain GIM3, hits give low values
[20] = S. cerevisiae deletion strains, locus YNL298W, strain CLA4 (second series), hits give low values
[21] = S. cerevisiae deletion strains, locus YNL322C, strain KRE1, hits give low values
[22] = S. cerevisiae deletion strains, locus YNR030W, strain Alg12, hits give low values
[23] = S. cerevisiae deletion strains, locus YPL055C, strain LGE1, hits give low values
[24] = S. cerevisiae deletion strains, locus YPL241C, strain CIN2, hits give low values
[25] = S. cerevisiae deletion strains, locus YPR135W, strain CTF4, hits give low values

Measured: normalized growth

Cn1c(CSCC(=O)Nc2ccccc2)n[nH]c1=S
inactive: [1] 1.01 | [2] 1.01 | S. cerevisiae deletion strains, locus YCL061C, strain MRC1, hits give low values 1.02 | [3] 1.02 | [4] 1.02 | [5] 1 | [6] 0.999 | [7] 1.09 | [8] 1.01 | [9] 1.02 | [10] 0.991 | [11] 1 | [12] 1 | [13] 0.966 | [14] 1.01 | [15] 0.994 | [16] 0.993 | [17] 1.02 | [18] 0.994 | [19] 1.02 | [20] 1.03 | [21] 0.99 | [22] 1 | [23] 1.03 | [24] 1 | [25] 1.07 | S. cerevisiae strains, strain wild type, hits give low values 0.981

O=C(CSCc1csc2ccccc12)Nc1ccc(F)c(Cl)c1
inactive: S. cerevisiae deletion strains, locus YAR019C, strain CDC15, hits give low values 0.978 | S. cerevisiae deletion strains, locus YBL105C, strain PKC1, hits give low values 0.977 | S. cerevisiae deletion strains, locus YBR135W, strain CKS1, hits give low values 0.973 | S. cerevisiae deletion strains, locus YBR136W, strain MEC1, hits give low values 0.981 | S. cerevisiae deletion strains, locus YBR160W, strain CDC28, hits give low values 0.974 | S. cerevisiae deletion strains, locus YDL017W, strain CDC7, hits give low values 0.98 | S. cerevisiae deletion strains, locus YDL028C, strain MPS1, hits give low values 0.982 | [3] 0.999 | S. cerevisiae deletion strains, locus YDL108W, strain KIN28, hits give low values 0.973 | S. cerevisiae deletion strains, locus YDL132W, strain cdc53, hits give low values 0.982 | S. cerevisiae deletion strains, locus YDL214C, strain PRR2, hits give low values 0.885 | S. cerevisiae deletion strains, locus YDR052C, strain DBF4, hits give low values 0.99 | S. cerevisiae deletion strains, locus YDR054C, strain cdc34, hits give low values 0.97 | S. cerevisiae deletion strains, locus YDR226W, strain ADK1, hits give low values 0.986 | S. cerevisiae deletion strains, locus YDR477W, strain SNF1, hits give low values 0.909 | S. cerevisiae deletion strains, locus YER123W, strain YCK3, hits give low values 0.884 | S. cerevisiae deletion strains, locus YER133W, strain GLC7, hits give low values 0.921 | S. cerevisiae deletion strains, locus YFL009W, strain cdc4, hits give low values 0.978 | S. cerevisiae deletion strains, locus YFL029C, strain CAK1, hits give low values 0.975 | S. cerevisiae deletion strains, locus YFR003C, strain YPI1, hits give low values 0.978 | S. cerevisiae deletion strains, locus YFR019W, strain FAB1, hits give low values 0.93 | S. cerevisiae deletion strains, locus YFR028C, strain CDC14, hits give low values 0.975 | S. cerevisiae deletion strains, locus YGR040W, strain KSS1, hits give low values 0.917 | S. cerevisiae deletion strains, locus YGR052W, strain FMP48, hits give low values 0.925 | S. cerevisiae deletion strains, locus YGR092W, strain DBF2, hits give low values 0.878 | S. cerevisiae deletion strains, locus YHR079C, strain IRE1, hits give low values 0.858 | S. cerevisiae deletion strains, locus YHR082C, strain KSP1, hits give low values 0.896 | S. cerevisiae deletion strains, locus YHR205W, strain SCH9, hits give low values 0.845 | S. cerevisiae deletion strains, locus YIL147C, strain SLN1, hits give low values 0.984 | S. cerevisiae deletion strains, locus YJL095W, strain BCK1, hits give low values 0.877 | S. cerevisiae deletion strains, locus YJL128C, strain PBS2, hits give low values 0.946 | S. cerevisiae deletion strains, locus YJL157C, strain FAR1, hits give low values 0.875 | S. cerevisiae deletion strains, locus YJR016C, strain ILV3, hits give low values 0.972 | S. cerevisiae deletion strains, locus YJR066W, strain TOR1 (second series), hits give low values 0.893 | S. cerevisiae deletion strains, locus YJR066W, strain TOR1, hits give low values 0.889 | S. cerevisiae deletion strains, locus YKL048C, strain ELM1, hits give low values 0.952 | S. cerevisiae deletion strains, locus YKL067W, strain YNK1, hits give low values 0.897 | S. cerevisiae deletion strains, locus YKL101W, strain HSL1, hits give low values 0.89 | S. cerevisiae deletion strains, locus YKL193C, strain SDS22, hits give low values 0.977 | S. cerevisiae deletion strains, locus YKL203C, strain TOR2, hits give low values 0.96 | S. cerevisiae deletion strains, locus YLR133W, strain CKI1, hits give low values 0.899 | S. cerevisiae deletion strains, locus YLR403W, strain SFP1, hits give low values 0.889 | S. cerevisiae deletion strains, locus YML070W, strain DAK1, hits give low values 0.849 | S. cerevisiae deletion strains, locus YMR001C, strain CDC5, hits give low values 0.977 | S. cerevisiae deletion strains, locus YMR205C, strain PFK2 (second series), hits give low values 0.904 | S. cerevisiae deletion strains, locus YMR277W, strain FCP1, hits give low values 0.978 | S. cerevisiae deletion strains, locus YNL006W, strain LST8, hits give low values 0.978 | S. cerevisiae deletion strains, locus YNL020C, strain ARK1, hits give low values 0.887 | S. cerevisiae deletion strains, locus YNL161W, strain CBK1, hits give low values 0.977 | S. cerevisiae deletion strains, locus YNL183C, strain NPR1, hits give low values 0.879 | S. cerevisiae deletion strains, locus YNL207W, strain RIO2, hits give low values 0.974 | S. cerevisiae deletion strains, locus YNL222W, strain SSU72, hits give low values 0.966 | S. cerevisiae deletion strains, locus YNL307C, strain MCK1 (second series), hits give low values 0.877 | S. cerevisiae deletion strains, locus YOL078W, strain AVO1, hits give low values 0.979 | S. cerevisiae deletion strains, locus YOL136C, strain PFK27, hits give low values 0.843 | S. cerevisiae deletion strains, locus YOR061W, strain CKA2, hits give low values 0.895 | S. cerevisiae deletion strains, locus YOR119C, strain RIO1, hits give low values 0.965 | S. cerevisiae deletion strains, locus YOR231W, strain MKK1, hits give low values 0.814 | S. cerevisiae deletion strains, locus YOR329C, strain SCD5, hits give low values 0.982 | S. cerevisiae deletion strains, locus YPL031C, strain PHO85, hits give low values 0.906 | S. cerevisiae deletion strains, locus YPL153C, strain RAD53, hits give low values 0.897 | S. cerevisiae deletion strains, locus YPL204W, strain HRR25, hits give low values 0.907 | S. cerevisiae deletion strains, locus YPL209C, strain IPL1, hits give low values 0.973 | S. cerevisiae deletion strains, locus YPR025C, strain CCL1, hits give low values 0.975 | S. cerevisiae deletion strains, locus YPR106W, strain ISR1, hits give low values 0.961 | S. cerevisiae deletion strains, locus YPR111W, strain DBF20, hits give low values 0.952 | S. cerevisiae deletion strains, strain NNK1, hits give low values 0.956 | S. cerevisiae deletion strains, strain TSCII, hits give low values 0.977
active: [7] 0.821 | S. cerevisiae deletion strains, locus YLR113W, strain HOG1, hits give low values 0.68 | S. cerevisiae deletion strains, locus YPL256C, strain CLN2, hits give low values 0.754

O=C(CSCc1c(F)cccc1Cl)NC1Cc2ccccc2C1
inactive: [1] 0.984 | [2] 0.973 | [3] 0.995 | [4] 0.959 | [5] 0.949 | [6] 0.978 | [7] 0.776 | [8] 0.962 | [9] 0.991 | [10] 0.944 | [11] 0.925 | [12] 0.973 | [13] 0.906 | [14] 0.964 | [15] 0.956 | [16] 0.97 | [17] 0.991 | [18] 0.988 | [19] 0.977 | [20] 0.944 | [21] 0.973 | [22] 0.943 | [23] 0.944 | [24] 0.938 | [25] 0.76
active: S. cerevisiae deletion strains, locus YMR307W, strain GAS1, hits give low values 0.628
